Unmarked numbers belong to inactive results.

Sequence of UniProt Q70CQ2 (Q70CQ2 whole entry): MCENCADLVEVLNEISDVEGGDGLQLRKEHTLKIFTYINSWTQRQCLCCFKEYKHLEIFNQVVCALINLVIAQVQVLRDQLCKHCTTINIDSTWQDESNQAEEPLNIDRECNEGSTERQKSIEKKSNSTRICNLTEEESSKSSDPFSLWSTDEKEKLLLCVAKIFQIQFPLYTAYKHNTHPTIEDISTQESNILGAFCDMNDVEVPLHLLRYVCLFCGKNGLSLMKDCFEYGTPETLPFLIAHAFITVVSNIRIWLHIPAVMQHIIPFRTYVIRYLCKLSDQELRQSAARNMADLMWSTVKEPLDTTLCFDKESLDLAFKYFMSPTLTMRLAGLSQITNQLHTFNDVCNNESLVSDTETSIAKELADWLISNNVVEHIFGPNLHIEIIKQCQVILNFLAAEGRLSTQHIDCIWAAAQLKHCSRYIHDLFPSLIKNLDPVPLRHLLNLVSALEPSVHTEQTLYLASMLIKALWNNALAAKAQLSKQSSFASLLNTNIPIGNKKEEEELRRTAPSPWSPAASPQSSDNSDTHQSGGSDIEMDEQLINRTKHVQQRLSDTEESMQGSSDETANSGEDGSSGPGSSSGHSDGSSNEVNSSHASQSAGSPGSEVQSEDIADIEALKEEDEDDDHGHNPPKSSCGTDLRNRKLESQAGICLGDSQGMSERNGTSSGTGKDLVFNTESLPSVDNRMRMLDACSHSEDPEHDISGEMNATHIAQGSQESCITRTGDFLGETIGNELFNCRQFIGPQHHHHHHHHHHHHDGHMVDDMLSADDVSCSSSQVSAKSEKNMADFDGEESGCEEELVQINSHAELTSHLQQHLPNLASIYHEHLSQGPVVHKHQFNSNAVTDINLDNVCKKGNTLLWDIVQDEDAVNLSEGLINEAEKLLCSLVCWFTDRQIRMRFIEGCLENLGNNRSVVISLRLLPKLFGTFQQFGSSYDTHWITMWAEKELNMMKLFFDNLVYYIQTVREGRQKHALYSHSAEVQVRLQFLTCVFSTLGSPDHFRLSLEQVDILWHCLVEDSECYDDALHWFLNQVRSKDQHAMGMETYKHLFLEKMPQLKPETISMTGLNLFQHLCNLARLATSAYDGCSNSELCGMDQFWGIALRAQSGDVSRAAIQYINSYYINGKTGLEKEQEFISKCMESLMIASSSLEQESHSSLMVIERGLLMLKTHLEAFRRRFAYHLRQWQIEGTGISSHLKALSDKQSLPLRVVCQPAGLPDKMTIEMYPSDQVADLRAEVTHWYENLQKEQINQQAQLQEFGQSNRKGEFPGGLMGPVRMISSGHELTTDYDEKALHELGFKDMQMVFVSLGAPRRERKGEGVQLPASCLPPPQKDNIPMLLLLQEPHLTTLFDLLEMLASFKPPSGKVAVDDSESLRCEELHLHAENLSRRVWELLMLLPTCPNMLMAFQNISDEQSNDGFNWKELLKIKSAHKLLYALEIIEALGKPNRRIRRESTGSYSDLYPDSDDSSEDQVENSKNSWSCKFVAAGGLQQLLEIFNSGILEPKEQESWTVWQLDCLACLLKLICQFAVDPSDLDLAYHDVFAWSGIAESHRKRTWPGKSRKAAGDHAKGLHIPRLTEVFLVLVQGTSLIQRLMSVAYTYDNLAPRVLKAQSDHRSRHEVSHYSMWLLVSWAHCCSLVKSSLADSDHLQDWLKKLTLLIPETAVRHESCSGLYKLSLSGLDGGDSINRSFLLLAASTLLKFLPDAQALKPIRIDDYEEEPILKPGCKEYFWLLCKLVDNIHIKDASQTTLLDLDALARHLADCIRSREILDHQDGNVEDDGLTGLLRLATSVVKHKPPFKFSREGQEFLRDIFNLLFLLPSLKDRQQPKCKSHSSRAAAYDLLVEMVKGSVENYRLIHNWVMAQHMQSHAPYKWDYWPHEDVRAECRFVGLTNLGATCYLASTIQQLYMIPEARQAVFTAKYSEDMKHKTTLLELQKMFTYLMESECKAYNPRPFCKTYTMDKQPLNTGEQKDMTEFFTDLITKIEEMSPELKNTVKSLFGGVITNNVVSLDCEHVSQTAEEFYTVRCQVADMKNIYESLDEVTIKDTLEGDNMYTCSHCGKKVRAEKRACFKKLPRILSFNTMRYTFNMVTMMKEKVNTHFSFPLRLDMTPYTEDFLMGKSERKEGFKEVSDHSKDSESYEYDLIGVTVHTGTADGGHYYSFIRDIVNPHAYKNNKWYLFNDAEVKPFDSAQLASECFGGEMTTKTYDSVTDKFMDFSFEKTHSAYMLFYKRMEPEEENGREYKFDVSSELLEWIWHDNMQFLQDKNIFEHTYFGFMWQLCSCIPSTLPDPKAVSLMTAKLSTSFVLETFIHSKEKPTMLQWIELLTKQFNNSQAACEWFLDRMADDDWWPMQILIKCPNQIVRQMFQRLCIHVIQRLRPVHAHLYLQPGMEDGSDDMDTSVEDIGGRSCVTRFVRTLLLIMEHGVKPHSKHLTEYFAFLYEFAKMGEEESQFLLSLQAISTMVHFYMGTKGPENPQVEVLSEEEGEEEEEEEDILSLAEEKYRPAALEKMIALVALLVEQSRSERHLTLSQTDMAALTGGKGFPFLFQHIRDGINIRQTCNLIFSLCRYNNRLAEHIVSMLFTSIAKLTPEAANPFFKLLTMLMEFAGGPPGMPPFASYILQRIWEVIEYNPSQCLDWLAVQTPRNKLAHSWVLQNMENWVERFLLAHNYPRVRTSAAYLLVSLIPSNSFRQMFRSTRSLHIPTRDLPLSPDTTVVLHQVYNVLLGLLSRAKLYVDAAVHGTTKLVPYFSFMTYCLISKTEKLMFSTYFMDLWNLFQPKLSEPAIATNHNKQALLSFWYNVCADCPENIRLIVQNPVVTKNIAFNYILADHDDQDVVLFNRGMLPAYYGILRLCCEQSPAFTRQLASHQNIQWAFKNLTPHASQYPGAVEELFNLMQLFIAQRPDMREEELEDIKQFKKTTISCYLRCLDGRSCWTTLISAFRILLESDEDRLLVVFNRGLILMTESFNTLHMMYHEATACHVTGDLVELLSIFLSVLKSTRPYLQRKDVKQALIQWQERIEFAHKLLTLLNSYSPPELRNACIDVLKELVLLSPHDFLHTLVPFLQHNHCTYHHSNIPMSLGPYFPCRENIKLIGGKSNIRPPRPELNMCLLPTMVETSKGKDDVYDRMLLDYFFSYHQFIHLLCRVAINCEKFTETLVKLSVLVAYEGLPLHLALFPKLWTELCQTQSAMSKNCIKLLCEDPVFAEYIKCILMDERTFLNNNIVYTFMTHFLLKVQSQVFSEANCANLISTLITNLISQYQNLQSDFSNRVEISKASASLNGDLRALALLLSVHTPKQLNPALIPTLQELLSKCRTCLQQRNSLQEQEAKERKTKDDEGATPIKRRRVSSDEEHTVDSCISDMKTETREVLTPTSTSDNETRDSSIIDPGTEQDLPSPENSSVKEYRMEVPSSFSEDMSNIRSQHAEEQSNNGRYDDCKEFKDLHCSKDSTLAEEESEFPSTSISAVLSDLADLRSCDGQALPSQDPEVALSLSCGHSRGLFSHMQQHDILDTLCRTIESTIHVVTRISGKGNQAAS
Sequence of UniProt Q9UGI0 (Q9UGI0 whole entry): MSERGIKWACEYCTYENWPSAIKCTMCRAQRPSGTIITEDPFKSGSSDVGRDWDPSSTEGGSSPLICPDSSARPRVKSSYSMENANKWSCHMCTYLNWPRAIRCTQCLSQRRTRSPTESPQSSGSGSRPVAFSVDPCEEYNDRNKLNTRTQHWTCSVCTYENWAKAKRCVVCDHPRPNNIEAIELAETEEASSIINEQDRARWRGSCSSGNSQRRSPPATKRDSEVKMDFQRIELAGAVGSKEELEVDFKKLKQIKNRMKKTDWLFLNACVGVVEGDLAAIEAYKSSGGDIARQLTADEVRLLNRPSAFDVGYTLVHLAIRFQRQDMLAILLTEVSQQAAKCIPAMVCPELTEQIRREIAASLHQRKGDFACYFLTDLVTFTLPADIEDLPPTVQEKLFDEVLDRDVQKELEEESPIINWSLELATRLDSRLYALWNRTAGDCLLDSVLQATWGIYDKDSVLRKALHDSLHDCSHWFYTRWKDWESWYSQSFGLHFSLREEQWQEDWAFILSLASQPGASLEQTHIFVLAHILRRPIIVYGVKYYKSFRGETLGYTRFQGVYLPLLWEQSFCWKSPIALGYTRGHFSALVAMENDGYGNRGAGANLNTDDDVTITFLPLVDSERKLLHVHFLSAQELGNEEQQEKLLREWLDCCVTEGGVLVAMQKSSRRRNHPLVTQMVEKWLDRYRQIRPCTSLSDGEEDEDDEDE
Sequence of UniProt O75317 (O75317 whole entry): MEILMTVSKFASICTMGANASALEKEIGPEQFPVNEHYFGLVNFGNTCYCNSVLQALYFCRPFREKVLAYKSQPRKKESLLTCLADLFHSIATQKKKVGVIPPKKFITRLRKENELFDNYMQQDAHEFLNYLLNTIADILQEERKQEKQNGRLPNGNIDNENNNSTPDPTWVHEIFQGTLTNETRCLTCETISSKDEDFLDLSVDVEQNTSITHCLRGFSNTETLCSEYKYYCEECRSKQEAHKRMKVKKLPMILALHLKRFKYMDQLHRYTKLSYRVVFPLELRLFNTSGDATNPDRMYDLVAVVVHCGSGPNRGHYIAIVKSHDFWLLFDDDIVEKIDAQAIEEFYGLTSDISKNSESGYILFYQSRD
Sequence of UniProt P15374 (P15374 whole entry): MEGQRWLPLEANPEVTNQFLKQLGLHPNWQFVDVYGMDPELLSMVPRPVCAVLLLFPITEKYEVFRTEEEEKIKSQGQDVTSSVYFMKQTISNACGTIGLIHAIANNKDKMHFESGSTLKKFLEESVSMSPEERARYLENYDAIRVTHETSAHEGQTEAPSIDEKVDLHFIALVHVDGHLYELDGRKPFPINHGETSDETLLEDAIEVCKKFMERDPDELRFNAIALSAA

Compound in one assay: CN(Cc1cccc(OCc2ccccc2C)c1)C(=O)CCl
The assay can be described thus: log2 ratio of Biotin-Ahx-Ub-VS probe labelling (compound/DMSO); higher = less target engagement, active = hit call of the paper (q ≤ 0.05, log2 ratio ≤ -1). The following applies: compound concentration: 50uM; treatment time: 3 h. As to the method: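 Round 2 competitive ABPP in HEK293T lysate. Purified HTC-D2B compounds were tested at 50 and 200 µM for 3 h, followed by Biotin-Ahx-Ub-VS enrichment and diaPASEF LC-MS/MS. Values are the average log2 ratio (compound/DMSO) from an unpaired t-test (n=3 treated, n=26 DMSO).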
In the case of USP14 (UniProt P54578), the “log2 ratio of Biotin-Ahx-Ub-VS probe labelling” value (“log2 ratio” below) is -0.544.
Regarding USP7 (UniProt Q93009), the “log2 ratio” value was -0.769.
Still for that read-out and setting: next, UniProt Q8TE49: -0.844; OTUD7B (UniProt Q6GQQ9): -0.878; OTUD6B (UniProt Q8N6M0): -0.59.
The same measure, in the same setting: the result for USP16 (UniProt Q9Y5T5) reads -0.495.
Take USP34 (UniProt Q70CQ2): the “log2 ratio” value was 0.154.
On the same count and under the same terms, next, UniProt Q9P2H5: -0.626; OTUD4 (UniProt Q01804): -0.447; UCHL3 (UniProt P15374): -0.479.
As for USP10 (UniProt Q14694), the “log2 ratio” value was -0.287.
The same measure, in the same setting: the result for USP12 (UniProt O75317) reads -0.484; that for COPS5 (UniProt Q92905), -0.375; that for USP48 (UniProt Q86UV5), -0.235.
For the target USP36 (UniProt Q9P275), the “log2 ratio” value was -0.207.
Still for that read-out and setting: the result for UniProt Q9UGI0 reads -0.392; that for ALG13 (UniProt Q9NP73), 0.469; that for UniProt Q70EL2, -0.959.
As to USP42 (UniProt Q9H9J4), the “log2 ratio” value is 0.101.
The same measure, in the same setting: next, UniProt P51784: -0.394.

The assay is the same for the next values; noted with them: compound concentration: 200uM; treatment time: 3 h.
On to USP14 (UniProt P54578), for which the “log2 ratio” value is -0.62.
The same measure, in the same setting: the result for USP7 (UniProt Q93009) reads -1.62 (active).
Turning to UniProt Q8TE49, the “log2 ratio” value is -1.04.
On to OTUD7B (UniProt Q6GQQ9), for which the “log2 ratio” value is -2.2 (active).
On the same count and under the same terms, the result for OTUD6B (UniProt Q8N6M0) reads -0.817.
For USP16 (UniProt Q9Y5T5), the “log2 ratio” value was -0.496.
Consider USP34 (UniProt Q70CQ2), for which the “log2 ratio” value is -0.582.
Same read-out and setting: next, UniProt Q9P2H5: -0.327; OTUD4 (UniProt Q01804): -0.51; UCHL3 (UniProt P15374): -0.262.
In the case of USP10 (UniProt Q14694), the “log2 ratio” value is -0.0982.
Same read-out and setting: next, USP12 (UniProt O75317): -0.602; COPS5 (UniProt Q92905): -0.104; USP48 (UniProt Q86UV5): -0.552.
Same read-out and setting: the result for USP36 (UniProt Q9P275) reads -0.146; that for UniProt Q9UGI0, -0.664; that for ALG13 (UniProt Q9NP73), -0.522.
The same measure, in the same setting: the result for UniProt Q70EL2 reads -0.772; that for USP42 (UniProt Q9H9J4), 0.171; that for UniProt P51784, -0.417.

The values above are taken from the supplement of paper PMC11732987, “Enantioselective OTUD7B fragment discovery through chemoproteomics screening and high-throughput optimisation” (Communications Chemistry, 2025).
